SW480 rerep – induces DNA re-replication in SW480 colon adenocarcinoma cells | Potency, µM (series often up to 46.1 µM), actives largely listed as activators | actives 1.8% (n = 340,000) | SW480 DNA re-replication, Hoechst DNA content imaging, 48 h | AID 624297; note: nearly all actives have a fitted effect of over 55% in size
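SW480 cells exposed to compounds for 48 hr at 37 C, 5% CO2, then Hoechst-stained 40 min. Nuclear DNA content imaged by fluorescence scanning (405 nm excitation, 500-530 nm emission); re-replication scored as increased high-intensity nuclei.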
KB-V1 cytotox – kills drug-selected multidrug resistant KB-V1 cells. Potency, µM (doses to about 46.1 µM), hits mostly cytotoxic. KB-V1 MDR cells viability, CellTiter-Glo, 72 h. actives 3.4% (n = 400,000); note: nearly all actives have a fitted effect of over 60% in size
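Potencies derive from concentration-effect curves fitted to normalized luminescence (CellTiter-Glo) of KB-V1 cells treated for 72 h at 37 degrees C in phenol-red-free DMEM containing 10% FBS.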
PINK1 modulator – changes PINK1 expression | PINK1 immunofluorescence, high-content cytometry, 24 h | actives 0.2% (n = 410,000) | Potency, µM (top dose mostly 76.6 µM), usual class: activators; active = well fitted activation curve with a large enough effect; inconclusive = small, poorly fitted or top-dose-only effect; cell line not stated here; note: nearly all actives have a fitted effect of over 65% in size
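Compound titrations (5 concentrations, 24 h) on a stable cell line; DMSO and CCCP controls. Endpoint: fixed-cell PINK1 immunofluorescence with mitochondrial, cell and nuclear markers, scanned by microplate cytometer.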
KB-3-1 tox – kills parental KB-3-1 adenocarcinoma cells; Potency, µM (titrated, usually from 46.1 µM), most hits filed as cytotoxic; actives 1.4% (n = 400,000); KB-3-1 viability, CellTiter-Glo ATP luminescence, 72 h; note: nearly all actives have a fitted effect of over 60% in size
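Parental KB-3-1 adenocarcinoma cells in phenol-red-free DMEM with 10% FBS were pin-treated with compounds at several concentrations, incubated 72 h at 37 °C, and viability read by CellTiter-Glo luminescence; concentration-effect curves were fitted after normalization.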
PTAP TSG101 blk – blocks PTAP/TSG101 interaction to inhibit HIV-1 budding | Q99816 | Fluorescence polarization, FITC-PTAP peptide / Tsg101 binding | Potency, µM (series often up to 115 µM), most hits filed as inhibitors | 340,000 tested, under 10 active; active = well fitted inhibition curve with a large enough effect in the main read-out, with a control signal flat, not every such curve was filed as active; inconclusive = small, poorly fitted or top-dose-only effect, or effect the other way, or a change in a side signal; inactive = no such curve, though single readings can be large or run the other way
Target sequence (Q99816 whole entry, looked up): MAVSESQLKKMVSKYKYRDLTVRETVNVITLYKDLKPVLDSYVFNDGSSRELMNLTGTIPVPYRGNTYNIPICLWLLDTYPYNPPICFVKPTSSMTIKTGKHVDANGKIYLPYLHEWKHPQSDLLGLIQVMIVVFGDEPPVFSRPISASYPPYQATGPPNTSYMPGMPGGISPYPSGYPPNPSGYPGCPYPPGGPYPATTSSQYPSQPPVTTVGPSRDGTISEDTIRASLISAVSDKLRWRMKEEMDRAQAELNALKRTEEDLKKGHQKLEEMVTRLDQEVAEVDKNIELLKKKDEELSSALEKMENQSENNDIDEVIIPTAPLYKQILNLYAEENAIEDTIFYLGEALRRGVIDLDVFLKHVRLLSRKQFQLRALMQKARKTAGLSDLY
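Fluorescence anisotropy tracks displacement of a FITC-tagged PTAP peptide (50 nM) from the Tsg101 binding domain (10 uM), following a 20 min room-temperature incubation at pH 7.5.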
MCF10A rereplic – induces DNA re-replication in MCF 10a normal breast cells; actives 2.9% (n = 350,000); Potency, µM (doses to about 46.1 µM), hits mostly activators; MCF 10A DNA re-replication, Hoechst nuclear intensity, 48 h; note: nearly all actives have a fitted effect of over 50% in size
Hits are given with their value; – = inactive; ? = inconclusive; · = no result given; ! = not active in a repeat. Most compounds without a hit are left out; they make up all but 6.8% or so of the library. Unless noted, calls come from the whole dose curve; as a rule, active = well fitted curve in the direction sought with a large enough effect; inconclusive = small, poorly fitted or top-dose-only effect, or another doubt; inactive = no such curve, though single readings can be large; an effect the other way counts as inactive or inconclusive.

SMILES	SW480 rerep	KB-V1 cytotox	PINK1 modulator	KB-3-1 tox	PTAP TSG101 blk	MCF10A rereplic
Cc1ccc(-c2csc3nnc(SCC(=O)N4CCN(Cc5ccccc5)CC4)n23)cc1	–	6.5µM	–	–	–	–
CN(C)c1cccc(C(=O)Nc2nc3ccccc3[nH]2)c1	?	?	–	?	–	–
CCc1nn2c(=O)cc(COC(=O)c3ccc(NC(=O)c4cccs4)cc3)nc2s1	·	·	–	·	·	·
O=C(Nc1ccncc1)c1ccc(-c2ccccc2)cc1	?	–	–	23µM	–	?
O=C(CC1C(=O)CCCC1=O)c1ccccc1	?	–	–	–	–	15µM
CCOC(=O)[C@]12CCCC=C1N(Cc1cccc3ccccc13)C(=O)[C@H](CC(=O)NCc1ccc(OC)c(OC)c1)C2	·	6.5µM	–	?	·	·
CC(C)c1ccc(OCc2ccc(C(=O)N3CCN(c4ccccn4)CC3)cc2)cc1	–	?	–	?	–	23.1µM
O=C(NNC(=O)c1cc(-c2ccc(Cl)c(Cl)c2)nc2ccccc12)Nc1ccccc1	?	?	–	?	–	20.6µM
COc1cccc(CNC(=O)c2c(OC)cc(=O)n3c2CCN(C(=O)c2csc(C)n2)CC3)c1	·	·	–	·	·	·
Cc1ccc(S(=O)(=O)Nc2ccc(-c3nc4ccc(C)cc4s3)cc2)cc1	?	–	–	–	–	23µM
CS(=O)(=O)Nc1cccc(-c2ccc3ncnc(Nc4ccc(F)cc4)c3c2)c1	·	·	–	·	·	·
O=c1[nH]c(/C=C/c2ccccc2OC(F)F)nc2c1cnn2-c1ccccc1	?	–	–	–	–	15µM
Nc1nc(NCC2CCCO2)nc(Nc2ccc(Cl)cc2)c1[N+](=O)[O-] (centres undefined)	?	–	?	–	–	–
CCc1ccc(OCC(=O)NC(=S)Nc2ccc(C(=O)O)cc2)cc1	–	–	–	–	–	–
COc1ccc(OCC(=O)c2c(O)c3ccccc3oc2=O)cc1	–	20.6µM	–	?	–	?
Cc1ccc(S(=O)(=O)N/N=C/c2ccc(O)c(O)c2)cc1[N+](=O)[O-]	21µM	?	–	–	–	–
O=C1CCC(C(=O)N2CCCC(C(=O)c3ccc4c5c(cccc35)CC4)C2)=NN1 (centres undefined)	–	–	–	14.6µM	–	?
Fc1ccc(CNc2cc(-c3ccccc3)nc3nncn23)cc1	·	–	–	–	·	·
O=C1N=c2ccccc2=C1c1sc(=S)n(Cc2ccccc2Cl)c1O	16µM	?	–	?	–	–
CCOc1ccc(NC(=O)Nc2ccc3nsnc3c2)cc1	–	–	–	–	–	–
O=C(c1ccco1)N(CCC(c1ccccc1)c1ccco1)Cc1ccco1 (centres undefined)	–	13µM	–	–	–	?
OC(c1cccnc1)c1ccc2c(c1)CN(Cc1ccc(-c3ccccc3Cl)o1)CCO2 (centres undefined)	·	·	–	·	·	·
CC(=O)C[C@H]1c2cc(C(F)(F)F)ccc2S(=O)(=O)N1c1ccccc1	–	8.2µM!	–	?	–	–
COc1cc(C2C(C#N)=C(N)N(Nc3ccccc3)C3=C2C(=O)CC(C)(C)C3)ccc1OCc1cccc(F)c1 (centres undefined)	?	–	–	–	–	?
COc1cccc(-c2cc(C(=O)Nc3cccnc3)c3ccccc3n2)c1	–	?	–	–	–	–
SMILES	SW480 rerep	KB-V1 cytotox	PINK1 modulator	KB-3-1 tox	PTAP TSG101 blk	MCF10A rereplic
Cc1ccc(N(Cc2cccs2)C(=O)c2ccccc2[N+](=O)[O-])cc1	·	·	–	·	·	·
COc1ccc(/C=C2/N=C(SCC(=O)Nc3cc(C)on3)N(c3ccccc3)C2=O)cc1	–	–	?	–	–	20.6µM
O=S(=O)(Nc1cccc2cccnc12)c1cccs1	·	·	–	·	·	·
O=S(=O)(c1ccccc1S(=O)(=O)N1CCCCC1)N1CCCCC1	–	14.6µM	–	–	–	–
COC(=O)N1CCN(c2ccc(Cl)c(Cl)c2)CC1	–	23µM	–	?	–	–
CN(Cc1ccccc1)Cc1cc(=O)oc2ccccc12	·	9.2µM	–	–	·	·
Cc1nc(SCC(=O)Nc2ccccc2C)cc(-c2ccccc2)n1	·	·	–	·	·	·
CSc1cccc(NC(=O)c2cnn(-c3ccc(F)cc3)c2-n2cccc2)c1	·	?	–	–	·	·
O=C(NCc1nnc(SCc2ccc(F)cc2)n1-c1ccccc1)C12CC3CC(CC(C3)C1)C2	–	13µM	–	?	–	?
CC(C)(C)c1cc(OC(=O)C2CCCC2)ccc1O	?	–	–	–	–	?
COC(=O)c1ccc(NC(=O)Nc2ccc([N+](=O)[O-])cc2)cc1	–	–	35µM	–	–	–
Cn1c(=O)cc(OCCCC(=O)NC2CCCC2)c2ccccc21	–	15µM	–	–	–	?
Cc1c(Cl)cccc1NC(=O)Cn1c(=O)n(Cc2ccco2)c(=O)c2sc3ccccc3c21	·	–	–	–	·	·
COc1cc(OC)cc(-c2c(C#Cc3ccsc3)c3cc(-c4ccc5cc[nH]c5c4)ccc3n2C)c1	–	–	–	–	–	–
O=C(N/N=C/c1cccs1)c1c[nH]c2ccccc12	–	?	–	–	–	–
Cc1ccccc1NC(=S)N/N=C1\CC(C)(C)Oc2ccc(O)cc21	–	–	–	?	–	–
COc1ccc(C(=O)NCc2nnc(SC)n2-c2ccccc2C)c(OC)c1OC	·	·	–	·	·	·
CCc1ccc(OCC(=O)NC(NC(=S)Nc2ccc(Cl)cc2)C(Cl)(Cl)Cl)cc1 (centres undefined)	–	3.7µM	–	8.2µM	–	?
Cc1ccc(NC(=O)c2cc(S(=O)(=O)N3CCOCC3)ccc2F)c(C)c1	–	13µM	–	–	–	–
CN1CCN(c2ccc(-c3cc(NC=O)c4ncc(-c5ccccc5)n4c3)cc2)CC1	·	23µM	–	–	·	·
COc1ccc(N(CC(=O)Nc2cc(OC)cc(OC)c2)S(=O)(=O)c2c(C)noc2C)cc1	·	–	–	?	·	·
CCc1ccc(Nc2nnc(SCC(=O)N(C)CC(=O)Nc3ccccc3CC)s2)cc1	–	?	–	–	–	?
Cc1ccc(OCc2nc(C#N)c(NCCc3ccccc3)o2)cc1	·	–	–	–	·	·
O=C(Nc1nc2n(n1)C(c1ccc(F)cc1)C=C(c1ccc(Cl)cc1)N2)c1ccc([N+](=O)[O-])cc1 (centres undefined)	·	–	–	?	·	·
CCCC#Cc1ccc2c(c1)O[C@@H](CN(C)Cc1ccc3c(c1)OCO3)[C@H](C)CN([C@@H](C)CO)S2(=O)=O	·	?	?	21µM	·	·
CCCCNC(=O)c1c(N)[nH]c(C(=O)c2ccccc2)c1-c1ccccn1	·	21µM	–	?	·	·
CCN1c2ccccc2NC2N=C(OC)C(c3ccccc3)C21 (centres undefined)	16µM	?	–	–	·	?

Screening data deposited in PubChem by National Center for Advancing Translational Sciences (NCATS).
